Among the data in PubChem BioAssay AID782 (Emory University Molecular Libraries Screening Center, 2007) are inhibition values, retold here.

Out of some 220,000 compounds screened, about 800 (0.36%) were called active.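 The calls were made as follows: active = inhibition above about 30% (limit read from the data); inactive = the rest.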 Shown is part of a subset that was picked to be rich in actives.

For this experiment, the target named is Eukaryotic translation initiation factor 4E (Mus musculus) + Eukaryotic translation initiation factor 4 gamma 1 (Homo sapiens) (UniProt P63073+Q04637). The experiment is described as follows: blockers of eIF4G binding by eIF4E – biochemical, uHTS, TR-FRET, eIF4GI fragment, primary screen (AID 782).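 Also: 0% = full FRET control wells and 100% = background wells lacking eIF4GI fragment.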 The conditions noted are these: TR-FRET eIF4E-eIF4GI(517-606) binding, 2 h; at 21.7 µM; hits give high values. In general terms: In TR-FRET formats the signal depends on donor and acceptor labels being close together.
Chain of Eukaryotic translation initiation factor 4E (Mus musculus) + Eukaryotic translation initiation factor 4 gamma 1 (Homo sapiens) (P63073 whole entry, looked up, the tested form may be a part): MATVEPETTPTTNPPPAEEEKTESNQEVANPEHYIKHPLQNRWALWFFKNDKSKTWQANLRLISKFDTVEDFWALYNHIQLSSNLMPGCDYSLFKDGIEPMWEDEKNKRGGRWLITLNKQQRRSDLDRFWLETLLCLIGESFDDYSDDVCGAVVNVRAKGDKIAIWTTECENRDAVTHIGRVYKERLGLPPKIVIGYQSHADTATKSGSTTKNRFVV
Chain of Eukaryotic translation initiation factor 4E (Mus musculus) + Eukaryotic translation initiation factor 4 gamma 1 (Homo sapiens) (Q04637 whole entry, looked up, the tested form may be a part): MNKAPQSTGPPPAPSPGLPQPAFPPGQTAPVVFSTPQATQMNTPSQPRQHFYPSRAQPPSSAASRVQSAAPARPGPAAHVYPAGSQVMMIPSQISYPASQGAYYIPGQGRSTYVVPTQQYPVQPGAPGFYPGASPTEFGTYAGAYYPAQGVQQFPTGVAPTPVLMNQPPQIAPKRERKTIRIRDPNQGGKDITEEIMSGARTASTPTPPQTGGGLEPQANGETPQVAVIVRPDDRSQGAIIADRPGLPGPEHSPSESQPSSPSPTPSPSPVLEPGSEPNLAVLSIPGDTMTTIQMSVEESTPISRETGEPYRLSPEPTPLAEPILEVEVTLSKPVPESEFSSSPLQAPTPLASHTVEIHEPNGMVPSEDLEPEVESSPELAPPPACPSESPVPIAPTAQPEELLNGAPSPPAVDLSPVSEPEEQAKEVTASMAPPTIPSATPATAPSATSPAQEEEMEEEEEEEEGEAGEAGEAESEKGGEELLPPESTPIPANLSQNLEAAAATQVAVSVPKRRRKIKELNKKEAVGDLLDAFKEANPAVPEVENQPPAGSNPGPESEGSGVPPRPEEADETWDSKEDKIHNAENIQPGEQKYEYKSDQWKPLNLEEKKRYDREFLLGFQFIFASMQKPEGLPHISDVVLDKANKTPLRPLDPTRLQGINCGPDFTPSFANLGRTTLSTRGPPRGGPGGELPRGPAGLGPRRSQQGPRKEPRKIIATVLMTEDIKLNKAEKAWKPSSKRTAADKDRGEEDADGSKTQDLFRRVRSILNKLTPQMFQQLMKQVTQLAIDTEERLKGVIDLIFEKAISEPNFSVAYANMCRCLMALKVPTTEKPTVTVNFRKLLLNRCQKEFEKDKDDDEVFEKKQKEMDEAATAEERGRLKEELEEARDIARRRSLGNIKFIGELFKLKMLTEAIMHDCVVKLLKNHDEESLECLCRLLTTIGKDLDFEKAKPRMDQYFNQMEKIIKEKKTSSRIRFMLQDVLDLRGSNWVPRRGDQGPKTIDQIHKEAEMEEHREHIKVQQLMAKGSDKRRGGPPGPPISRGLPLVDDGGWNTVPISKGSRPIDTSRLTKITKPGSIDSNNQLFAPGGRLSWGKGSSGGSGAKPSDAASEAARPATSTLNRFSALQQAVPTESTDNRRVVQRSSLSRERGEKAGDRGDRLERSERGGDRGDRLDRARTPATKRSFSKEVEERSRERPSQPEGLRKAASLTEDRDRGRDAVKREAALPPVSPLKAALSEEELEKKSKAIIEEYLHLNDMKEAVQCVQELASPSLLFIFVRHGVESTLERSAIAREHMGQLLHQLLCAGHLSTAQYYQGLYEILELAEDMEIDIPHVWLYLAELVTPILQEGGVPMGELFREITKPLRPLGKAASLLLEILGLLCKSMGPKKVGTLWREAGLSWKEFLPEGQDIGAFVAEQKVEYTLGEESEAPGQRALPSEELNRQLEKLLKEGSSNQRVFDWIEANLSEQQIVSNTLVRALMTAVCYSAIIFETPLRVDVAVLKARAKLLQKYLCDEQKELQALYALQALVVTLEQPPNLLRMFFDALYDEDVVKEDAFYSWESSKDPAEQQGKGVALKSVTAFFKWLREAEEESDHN
One may read the inhibition as the change of the read-out against control, counted positive when it falls. For the compound `CSc1nnnn1-c1c(C)cc(C)cc1C`, the inhibition was -8.98% (inactive).

For the compound `O=C(COC(=O)/C=C/c1ccc(S(=O)(=O)N2CCCCCC2)cc1)NCc1ccccc1Cl`, the inhibition was 2.41% (inactive).

For the compound `Cc1ccnc(NC(=O)CCCOc2ccccc2)c1`, the inhibition was 3.5% (inactive).

Take `COc1ccc(C2C(C(=O)N3CCN(c4ccc(OC)cc4)CC3)c3ccccc3C(=O)N2C)cc1` (stereo unspecified): the inhibition is -1.58% (inactive).

In the case of `CCn1c(=O)c([N+](=O)[O-])c(NCc2ccc3c(c2)OCO3)c2ccccc21`, the inhibition is -2.34% (inactive).

Turning to `C=C1C2C[C@H](O)C(C)(C)[C@@]2(O)[C@H](O)C[C@]23C[C@@](C)(O)[C@H](CC[C@H]12)[C@H]3O` (stereo partly specified), the inhibition is -4.67% (inactive).

With `COc1ccccc1-n1ccnc1SCC(=O)NC(C)(C)C`, the inhibition is -3.84% (inactive).

For `CC(NC(=O)C(=O)NN=C1CCC(C(C)(C)C)CC1)c1ccccc1` (stereo unspecified), the inhibition is 2.57% (inactive).

As for `Cc1ccc(S(=O)(=O)NNC(=S)NC(C)(C)C)cc1`, the inhibition was 2.84% (inactive).

Turning to `S=c1[nH]nc(-c2ccco2)n1/N=C/c1ccc(Br)s1`, the inhibition is 49.9% (active).

Take `CCCCOc1ccc(C(=O)NCC(=O)OCC(=O)N2CCN(S(=O)(=O)c3ccc(C)cc3C)CC2)cc1`: the inhibition is 11.8% (inactive).

Turning to `COc1ccc(NC(=O)c2oc3ccc(S(=O)(=O)N4CCOCC4)cc3c2C)cc1`, the inhibition is -0.4% (inactive).

Take `COCc1c(N)c(C)nc(Cl)c1C#N`: the inhibition was 33.5% (active).

With `COC(=O)Nc1ncc(CN2CCCCC2)s1`, the inhibition was 1.52% (inactive).

For the compound `Cc1cc(C)n(-c2nnc(N3CCN(c4ccccc4)CC3)nn2)n1`, the inhibition was 1.58% (inactive).

`CCOC(=O)CNC(=O)/C(=C\c1ccc(F)cc1)NC(=O)c1ccccc1`: the inhibition is 0.01% (inactive).

Turning to `CCc1ccc(NC(=O)CC2C(=O)NCCN2C(=S)Nc2ccccc2)cc1` (stereo unspecified), the inhibition was 2.38% (inactive).

`FC(F)(F)c1nnc2ccc(N3CCN(c4ccccc4)CC3)nn12`: the inhibition was 0.95% (inactive).

With `COc1ccnc(Oc2ccccc2)n1`, the inhibition is 15.9% (inactive).

On to `O=C(NNC1=NCCC1)c1cccc(S(=O)(=O)N2CCCCC2)c1`, for which the inhibition was 6.05% (inactive).

Regarding `CN=C1C=C/C(=N/N=c2\ccn(O)cc2C)C=C1C`, the inhibition is 3.23% (inactive).

Take `Cc1noc(C)c1CSc1nc2cc(S(=O)(=O)N3CCOCC3)ccc2o1`: the inhibition was 38.2% (active).

For the compound `Cc1cccc(N(C)C(=O)c2cc3c(=O)[nH]c4ccc(C)cc4c3s2)c1`, the inhibition was -9.17% (inactive).

For `COc1ccc(C(=O)Cn2nnc(-c3ccc(N4CCOCC4)cc3)n2)cc1OC`, the inhibition was -9.64% (inactive).

With `Nc1nc(SCc2ccccc2Cl)n[nH]1`, the inhibition is -1.58% (inactive).

Turning to `O=C(Cc1ccccc1)NCC1OCCc2ccccc21` (stereo unspecified), the inhibition was -5.93% (inactive).

For the compound `CCSc1nc(C)c(CCOc2cccc(C)c2)c(=O)[nH]1`, the inhibition was -0.93% (inactive).

In the case of `Cc1ccc(NC(=S)NC2CCCC2)cc1`, the inhibition is 1.43% (inactive).

Regarding `Cc1c(CN2CCC(CO)(CCOc3ccccc3)CC2)[nH]c2ccc(Cl)cc12`, the inhibition is 3.73% (inactive).

Regarding `Cc1[nH]n(C)c(=O)c1C(=O)c1c(-c2c(Cl)cccc2Cl)noc1C`, the inhibition is -1.16% (inactive).

With `CC1(C)C(c2cccs2)=[N+]([O-])C2(CCCCC2=O)N1O` (stereo unspecified), the inhibition is -4.23% (inactive).

As for `Cc1nn(CC(=O)N/N=C/c2ccc(F)cc2)c(C)c1[N+](=O)[O-]`, the inhibition was 10.1% (inactive).

As to `O=C(Nc1ccccc1C(F)(F)F)N1CCCC1c1cccnc1` (stereo unspecified), the inhibition is 0.48% (inactive).

Turning to `CCOC(=O)CCCNC(=O)COC(=O)c1cc(Br)c(Br)s1`, the inhibition is -0.44% (inactive).

With `COC(=O)/C=C(\Oc1ccccc1)C1(O)CCCCC1`, the inhibition is 3.79% (inactive).

On to `COC(=O)Cn1c(O)c(N=NC(=O)OC)c2ccccc21`, for which the inhibition was 94.3% (active).

As for `CC(C)(C)c1cc(C(=O)NN)n(Cc2ccc(Cl)cc2Cl)n1`, the inhibition was 3.29% (inactive).

On to `CN(C(=O)COC(=O)c1cc(-c2ccco2)nc2ccccc12)C1CCS(=O)(=O)C1` (stereo unspecified), for which the inhibition was 42.4% (active).

For `C/C=C/C(=O)Nc1nnc(C(C)C)s1`, the inhibition is -1.19% (inactive).

Regarding `CCOC(=O)N1CCN(C(c2cccnc2)c2ccc3cccnc3c2O)CC1` (stereo unspecified), the inhibition is 41.4% [fluorescence artefact?] (active).

Regarding `CC(C)(C)NC(=O)C(=O)NN=C1CCCCCCC1`, the inhibition was 39.2% (active).

As for `CCC(C)(C)NC(=O)/C=C/c1cc(OC)c(OC)c(S(=O)(=O)N2CCc3ccccc32)c1`, the inhibition is -2.6% (inactive).

In the case of `O=[N+]([O-])C(=c1ccc2c(c1)N1C3=C(CCCC3)CC3CCCCC31N=2)[N+](=O)[O-]` (stereo unspecified), the inhibition is 34.6% (active).

On to `O=S(=O)(c1ccc(Cl)cc1)N1CCCN(c2ccc(C(F)(F)F)cn2)CC1`, for which the inhibition was 2.55% (inactive).

With `CC(Sc1nnnn1C)C(=O)NC(=O)NC1CCCCC1` (stereo unspecified), the inhibition is 3.38% (inactive).

Consider `Clc1ccc(-c2nc3ccccn3c2CN2CCSCC2)cc1`, for which the inhibition is 3.32% (inactive).
